Several values for one entry are separate records, joined by “and”; a condition that tells them apart may be missing. Identical values can stand only once. Records with an inconclusive call do not appear. Some structures have more than one record in an assay (separate samples or runs), and their calls can disagree. Activity calls are given as the source filed them.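 How the source made its calls, unless noted: active means normalized viability below 100% at a tested concentration; inactive means the rest.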
Experiments:
[1] = P. berghei load reduction in hepatocytes – cell-based, HepG2, luciferase luminescence, HepG2 viability, primary screen (AID 624349; in the data active means parasite load remaining mostly below about 12%, no sharp cut-off; inactive means mostly above about 10%;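 further: 100% = mean of DMSO negative control wells on the same plate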); details: P. berghei liver stage in HepG2, luciferase luminescence, concentration not given here; parasite load remaining: stronger effect = lower value; viability: measured here: HepG2 viability without parasites
[2] = system: Aerobactin synthetase IucA (Klebsiella pneumoniae); experiment: inhibition of K. pneumoniae IucA enzyme – biochemical, Tocris library, absorbance (AID 1345561; call rule not given here;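 further: 100% = enzyme without compound and 0% = no enzyme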); details: purified IucA enzyme assay, absorbance (OD) read-out; stronger effect = lower value;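 tested at 8 µM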
[3] = viability loss in pontine glioma line – cell-based, SU-DIPG-XVII, MIPE5.0, CellTiter-Glo, qHTS, dose response (AID 1347060; cut-off not given, nearly all actives have AC50 up to about 26 µM); details: CellTiter-Glo ATP luminescence
[4] = viability loss in pontine glioma line – cell-based, JHH-DIPG-1, MIPE4.0, CellTiter-Glo, qHTS, dose response (AID 1347062; cut-off not given, nearly all actives have AC50 up to about 27 µM;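 further: cells exposed to compound for two days before readout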); details: JHH-DIPG-1 viability, CellTiter-Glo ATP luminescence
[5] = viability loss in pontine glioma line – cell-based, SU-DIPG-IV, MIPE4.0, CellTiter-Glo, qHTS, dose response (AID 1347063; cut-off not given, nearly all actives have AC50 up to about 30 µM;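 further: compound exposure lasted 48 hours before the viability readout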); details: CellTiter-Glo ATP luminescence
[6] = viability loss in pontine glioma line – cell-based, SU-DIPG-XIII, MIPE5.0, CellTiter-Glo, qHTS, dose response (AID 1347064; cut-off not given, nearly all actives have AC50 up to about 23 µM); details: CellTiter-Glo ATP luminescence
[7] = growth inhibition of DIPG cells – cell-based, MIPE4.0 library, CellTiter-Glo luminescence, qHTS (AID 1347066; cut-off not given, nearly all actives have AC50 up to about 30 µM;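 further: cells exposed to compound for 48 hours before readout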); details: SU-DIPG-VI viability, CellTiter-Glo ATP luminescence
[8] = compounds altering HSF1 focus formation in cells – imaging, Selleck Cancer Library (AID 1347162; in the data active means plate-normalised HSF1 focus index below about 0.46); details: human cells, HSF1 nuclear foci imaging, at 10 µM; SSMD: measured here: HSF1 foci SSMD mean; cell count: measured here: cell number; plate-normalised HSF1 focus index: stronger effect = lower value
[9] = MELAS cybrid and Rieske KO viability enhancers – cell-based, MELAS cybrids, Rieske KO mouse fibroblasts, CellTiter-Glo, primary screen (AID 1508586;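 active means mean z-score across replicates of 1.96 or higher in either the MELAS or the Rieske mutant cell line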;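 further: z relative to plate mean and SD of compound and empty wells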); details: low glucose
[10] = drug combination growth inhibition, ovarian cancer – cell-based, oncology-focused library, rucaparib conditional, profiling panel (AID 1508598); details: patient-derived ovarian cancer cells, CellTiter-Glo viability, 144 h, stronger effect = lower value
[11] = galactose survival enhancers in mitochondrial complex I cybrids – cell-based, galactose medium, ATP luminescence, primary screen (AID 1645843;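 active means z-score of at least 1.8 in each of two replicates, scored against plate mean and spread of sample wells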;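 further: positive z means more ATP and so rescue of galactose-driven cybrid death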); details: complex I mutant cybrid cells, 72 h, stronger effect = higher value

CS(=O)c1ccc(-c2nc(-c3ccc(F)cc3)c(-c3ccncc3)[nH]2)cc1 (stereo unspecified)
inactive: parasite load remaining [1] 28.5% | remaining activity [2] 113% and 119% | outcome [3] | outcome [6] | outcome [7] | plate-normalised HSF1 focus index [8] 1.16 | z-score ([9]; MELAS cybrid survival, CellTiter-Glo 48 h, stronger effect = higher value) -0.617 | viability ([10]; at 0.000305 µM, OCI-C5x cells, with rucaparib 10 µM, 100% = cells with rucaparib alone) 128% | viability ([10]; at 0.000305 µM, OCI-C5x cells, without rucaparib) 139% | viability ([10]; at 0.000305 µM, OCI-P5x cells, with rucaparib 20 µM, 100% = cells with rucaparib alone) 109% | viability ([10]; at 0.000305 µM, OCI-P5x cells, without rucaparib) 111% | viability ([10]; at 0.00122 µM, OCI-C5x cells, with rucaparib 10 µM, 100% = cells with rucaparib alone) 123% | viability ([10]; at 0.00122 µM, OCI-C5x cells, without rucaparib) 135% | viability ([10]; at 0.00122 µM, OCI-P5x cells, with rucaparib 20 µM, 100% = cells with rucaparib alone) 103% | viability ([10]; at 0.00122 µM, OCI-P5x cells, without rucaparib) 107% | viability ([10]; at 0.00488 µM, OCI-C5x cells, with rucaparib 10 µM, 100% = cells with rucaparib alone) 134% | viability ([10]; at 0.00488 µM, OCI-C5x cells, without rucaparib) 139% | viability ([10]; at 0.00488 µM, OCI-P5x cells, with rucaparib 20 µM, 100% = cells with rucaparib alone) 108% | viability ([10]; at 0.00488 µM, OCI-P5x cells, without rucaparib) 111% | viability ([10]; at 0.0195 µM, OCI-C5x cells, with rucaparib 10 µM, 100% = cells with rucaparib alone) 128% | viability ([10]; at 0.0195 µM, OCI-C5x cells, without rucaparib) 145% | viability ([10]; at 0.0195 µM, OCI-P5x cells, with rucaparib 20 µM, 100% = cells with rucaparib alone) 108% | viability ([10]; at 0.0195 µM, OCI-P5x cells, without rucaparib) 108% | viability ([10]; at 0.0781 µM, OCI-C5x cells, with rucaparib 10 µM, 100% = cells with rucaparib alone) 127% | viability ([10]; at 0.0781 µM, OCI-C5x cells, without rucaparib) 164% | viability ([10]; at 0.0781 µM, OCI-P5x cells, with rucaparib 20 µM, 100% = cells with rucaparib alone) 108% | viability ([10]; at 0.0781 µM, OCI-P5x cells, without rucaparib) 112% | viability ([10]; at 0.313 µM, OCI-C5x cells, with rucaparib 10 µM, 100% = cells with rucaparib alone) 129% | viability ([10]; at 0.313 µM, OCI-C5x cells, without rucaparib) 159% | viability ([10]; at 0.313 µM, OCI-P5x cells, with rucaparib 20 µM, 100% = cells with rucaparib alone) 119% | viability ([10]; at 0.313 µM, OCI-P5x cells, without rucaparib) 111% | viability ([10]; at 1.25 µM, OCI-C5x cells, with rucaparib 10 µM, 100% = cells with rucaparib alone) 116% | viability ([10]; at 1.25 µM, OCI-C5x cells, without rucaparib) 166% | viability ([10]; at 1.25 µM, OCI-P5x cells, with rucaparib 20 µM, 100% = cells with rucaparib alone) 130% | viability ([10]; at 1.25 µM, OCI-P5x cells, without rucaparib) 108% | viability ([10]; at 5 µM, OCI-C5x cells, with rucaparib 10 µM, 100% = cells with rucaparib alone) 132% | viability ([10]; at 5 µM, OCI-C5x cells, without rucaparib) 161% | viability ([10]; at 5 µM, OCI-P5x cells, with rucaparib 20 µM, 100% = cells with rucaparib alone) 119% | viability ([10]; at 5 µM, OCI-P5x cells, without rucaparib) 113%
1.98 (inactive) and 3.42 (active): z-score [11]
active: AC50 [4] 15.2 µM | AC50 [5] 48.1 µM
0.991: z-score ([9]; Rieske KO mouse fibroblast survival, CellTiter-Glo 72 h)
76.8%: viability [1]
7460: cell count [8]
2.53: SSMD [8]

From PubChem BioAssay
